# Test results taken from PubChem BioAssay (Tox21).
# Inconclusive results are not listed. Unmarked numbers belong to inactive results. Activity calls are given as the source filed them. Unless noted, calls come from the whole dose curve.
# System: not listed separately
# Assay: qHTS assay to identify small molecule antagonists of the farnesoid-X-receptor (FXR) signaling pathway - cell viability counter screen (AID 743221; active = well fitted cell-killing curve with a large enough effect in the repeat runs, not every such curve was filed as active; note: nearly all actives have a fitted effect of over 50% in size)
# Details: FXR-bla HEK293T viability, CellTiter-Glo luminescence, 16 h; series mostly up to 62.6 µM
# How it was run: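 FXR-UAS-bla HEK 293T cells were treated with test compounds plus chenodeoxycholic acid (50 uM final) for 16 h at 37 C. Cell viability in the same wells was then read as CellTiter-Glo luminescence after 30 min at room temperature.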
# % is set by controls: 0 for no effect and ±100 for the full control effect.
SMILES,outcome,"activity change, negative = cytotoxicity"
O=S1(=O)CCCC1,inactive,–
Cc1cccc(C(=O)O)c1[N+](=O)[O-],inactive,–
NC(=O)C1(N2CCCCC2)CCN(CCCC(=O)c2ccc(F)cc2)CC1,inactive,–
O=C(/C=C/c1ccccc1)NCCO,inactive,–
O=C(O)Cc1cccc(-c2cc(CCCCCCc3ccc(O[C@H]4O[C@H](CO)[C@@H](O)[C@H](O)[C@@H]4O)c(-c4cccc(CC(=O)O)c4)c3)ccc2O[C@H]2O[C@H](CO)[C@@H](O)[C@H](O)[C@@H]2O)c1,–,0.163% [at 0.55 µM]
O=C(Oc1ccccc1C(=O)O)c1ccccc1O,inactive,–
CN[C@@H]1[C@H](O)[C@H](NC)[C@H]2O[C@@]3(O)C(=O)C[C@@H](C)O[C@H]3O[C@@H]2[C@H]1O,inactive,–

# Molecular target: Vitamin D3 receptor (Homo sapiens) (UniProt P11473)
# Assay: qHTS assay to identify small molecule agonists of the vitamin D receptor (VDR) signaling pathway (AID 743222)
# Details: HEK293T VDR-UAS-bla, beta-lactamase FRET ratio, 16 h; series mostly up to 63.5 µM
# How it was run: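 VDR-bla cells, 2,000/well; 4 h preincubation 37C; cpd (DMSO) 16 h; LiveBLAzer B/G substrate 2 h RT; fluorescence intensity read.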
# Sequence of Vitamin D3 receptor (Homo sapiens) (P11473 whole entry, looked up): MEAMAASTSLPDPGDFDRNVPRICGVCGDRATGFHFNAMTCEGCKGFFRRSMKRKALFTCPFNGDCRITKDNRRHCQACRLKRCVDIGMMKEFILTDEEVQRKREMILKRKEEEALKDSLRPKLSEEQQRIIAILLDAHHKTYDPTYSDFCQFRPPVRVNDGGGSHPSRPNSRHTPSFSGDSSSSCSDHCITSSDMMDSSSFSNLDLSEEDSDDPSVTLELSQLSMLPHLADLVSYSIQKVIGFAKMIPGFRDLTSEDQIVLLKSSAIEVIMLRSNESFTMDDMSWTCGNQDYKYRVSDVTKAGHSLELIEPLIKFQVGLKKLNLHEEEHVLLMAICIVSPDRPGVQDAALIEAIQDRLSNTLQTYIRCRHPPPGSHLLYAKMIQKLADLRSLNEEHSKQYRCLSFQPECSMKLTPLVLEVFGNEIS
row,SMILES,outcome
1,C[C@H]1O[C@H](O[C@H]2[C@H](O)[C@@H](O)[C@@H](O[C@H]3[C@H](O)[C@@H](O)[C@H](O)O[C@@H]3CO)O[C@@H]2CO)[C@H](O)[C@@H](O)[C@@H]1N[C@H]1C=C(CO)[C@@H](O)[C@H](O)[C@H]1O,inactive
2,CCCCCC1CCCC(=O)O1 (configuration not stated),inactive
3,Cc1oc(=O)oc1CN1CCN(c2cc3c(cc2F)c(=O)c(C(=O)O)c2n3C(C)S2)CC1 (configuration not stated),inactive
4,CCNC(=O)/C=C/c1cccc(Br)c1,inactive
5,N#CCCOCCOCCC#N,inactive
6,CCCOC(=O)CCCCC(=O)OCCC,inactive
7,COc1cc(C=O)ccc1OC(=O)C(C)C,inactive
8,O=C(O)c1c(Cl)ccc(Cl)c1Cl,inactive
9,CC(C)CCC(=O)CCC(C)C,inactive
10,Cc1cc(O)c2c(c1)C(=O)c1cccc(O)c1C2=O,inactive
